Reference: PubChem BioAssay AID590 (National Center for Advancing Translational Sciences (NCATS), 2007)
The whole screen tested about 59,000 compounds, of which about 6,500 (11%) were called active. Roughly 15% stayed inconclusive and do not appear here. No stated cut-off is given here; in the data, active means max dye-equivalent concentration above about 10 nM; inconclusive means mostly about 1.1 nM to 9.6 nM; inactive means weaker than that. The full list was thinned out, with actives kept by preference.

Assay: qHTS Assay for Spectroscopic Profiling in A350 Spectral Region
Conditions: Compound autofluorescence, 340/450 nm, Alexa 350 dye-equivalents; hits give high values
Text: NIH Molecular Libraries Screening Centers Network [MLSCN]
NIH Chemical Genomics Center [NCGC]
Occasionally, the artifactual effect may originate from the compounds own spectral or other biophysical properties which generally tend to track its assay concentration. Pre-screening/profiling the library with respect to the compounds spectral properties should help one exclude false positives early on. While the most informative fluorescent profiling data set is obtained by performing a full excitation and emission scan of each well by using a monochromator-based plate reader, such an approach is practical only on a very limited scale as scanning each well requires long time. An alternative approach, applied here, is to perform plate reader scans using selected excitation and emission wavelength pairs to generate a multidimensional relational database that correlates compound concentration and the respective relative fluorescence intensity at a given wavelength set. A standard curve of Alexa 350 (A 350) present on each plate as six-point concentration series, was used to compute a normalized fluorescence response, termed dye-equivalent concentration, for each compound at each concentration.
NCGC Assay Protocol Summary:
100 mM Tris buffer, pH 8.0
The wells in columns 1 through 4 of a Kalypsys polypropylene 1536-well compound plate were filled with standard solutions of fluorophore corresponding to the spectral region of interest. Solutions of A 350 were placed in the following wells: I1, J1: 3 mM, I2, J2: 300 uM, I3, J3: 30 uM, I4, J4: zero (DMSO), K1, L1: 3 uM, K2, L2: […], K3, L3: 300 nM, K4, L4: zero (DMSO).
Six uL of buffer were dispensed to 1536-well Greiner black plates. Compounds and dye standards (23 nL) were transferred via Kalypsys PinTool. The plates were incubated for 15 min at room temperature, and then read on ViewLux (Perkin-Elmer) High-throughput CCD imager using 340 nm and 450 nm excitation and emission filter set.
Keywords: NIH Roadmap, MLSCN, MLI, MLSMR, qHTS, NCGC, A350, A-350, Fluorescent Profiling.

Structure (SMILES) | max dye-equivalent concentration
COc1ccc(S(=O)(=O)N2CCN(c3ncnc4c(-c5ccccc5)nsc34)CC2)cc1 | 120 nM (active)
CCCn1c(SCC(=O)Nc2c(C)cccc2C)nnc1C(C)C | inactive
CCn1c(CNc2ccc(OC)cc2)nnc1SCC(=O)c1ccc(OC)cc1 | inactive
O=C(c1cc(C(F)(F)F)cc(C(F)(F)F)c1)N1CCC2(CCCN(c3ccccn3)C2)CC1 | inactive
Cc1cc(C)c2nc3c(c([C@H](O)[C@@H]4CCCCN4)c2c1)CC/C3=C/c1ccc(Cl)cc1 | inactive
O=C(CSc1nc2ccccc2o1)N1CCN(c2ccc(Cl)cc2)CC1 | inactive
CCc1cc(=O)oc2cc(C)cc(OC(C)C(=O)O)c12 (stereo not given) | 110 nM (active)
Cc1ccc(S(=O)(=O)NCC(=O)OCC(=O)N2CCc3ccccc32)cc1 | inactive
CCCCOc1ccc(C(C)(O)CCN2CCOCC2)cc1 (stereo not given) | inactive
O=C(CN1CCN(c2ccc(F)cc2)CC1)Nc1cccc(C(F)(F)F)c1 | inactive
CCCn1c(SCC(=O)c2ccc3c(c2)OCCO3)nnc1C(C)C | inactive
O=C(c1c(Cl)nc2sccn12)N1CCCc2ccccc21 | inactive
Cc1ccc(C(CC(=O)O)Nc2nc(N3CCCCC3)nc(N3CCCCC3)n2)cc1 (stereo not given) | inactive
CCCC1C(c2ccccc2)C(C#N)(C#N)C2(C#N)CC1(N)NC2=O (stereo not given) | inactive
COc1cc(OC)cc(C(=O)Nc2ccc(-c3nc4ccccc4o3)c(O)c2)c1 | 310 nM (active)
O=S(=O)(O)CCN1CCOCC1 | inactive
COc1ccccc1NC(=O)C1=C(C)NC2=C(C(=O)CCC2)C1c1ccc(C)o1 (stereo not given) | 16 nM (active)
CCOC(=O)C1=C(CNC2CCCCC2)NC(=O)NC1c1cc(C)ccc1C (stereo not given) | inactive
CC(C)C[C@H](NC(=O)[C@@H]1O[C@H]1C(=O)O)C(=O)NCCCCN=C(N)N | inactive
CN(Cc1ccccc1)c1nc2c(c(=O)[nH]c(=O)n2C)n1CCSc1nc2ccccc2[nH]1 | inactive
O=C(CSc1nc2ccccc2[nH]1)c1cccs1 | inactive
Cc1nc(NCc2ccccc2)c(C(N)=O)c2c1COC(C)(C)C2 | 150 nM (active)
Cc1ccc(S(=O)(=O)NCc2cn3ccsc3n2)c(C)c1 | inactive
O=C1CC(c2cccc(F)c2)C2=C(CCCC2=O)N1 (stereo not given) | inactive
Cc1ccc(-n2nc(-c3ccco3)cc2C(=O)NCc2cccnc2)cc1 | inactive
COCCNc1nc(-n2nc(C)cc2C)nc2sc3c(c12)CCCC3 | 1300 nM (active)
COc1ccccc1-n1nnnc1S(=O)(=O)Cc1ccc(Cl)cc1 | inactive

Structure (SMILES) | max dye-equivalent concentration
Cc1ccc2[nH]c(=O)c(-c3nc4c(C)cccn4c3NCc3ccco3)cc2c1 | inactive
NCC(=O)[C@@H](O)[C@H](O)[C@H](O)CO | inactive
O=C(Nc1cccc(C(=O)N2CCCC2)c1)c1ccccc1 | inactive
CCS(=O)(=O)n1nc(-c2ccccc2)nc1SCc1ccccc1 | inactive
Cc1ccc2nc(S(=O)(=O)O)[nH]c2c1 | inactive
Clc1cccc(-c2nc3nc4ccccc4nc3n2Cc2ccco2)c1 | 150 nM (active)
Cc1cc(C(F)(F)F)n2ncc(-c3ccccc3)c2n1 | 12 nM (active)
O=C(c1cccs1)N1CCC(c2nc3ccccc3s2)CC1 | inactive
COc1ccc(-n2c(SCC(=O)Nc3ccc4c(c3)OCO4)nnc2C(C)N2CCCCC2)cc1 (stereo not given) | inactive
CC(c1ccccc1)n1c(NCCCn2ccnc2)nc2c1c(=O)[nH]c(=O)n2C (stereo not given) | inactive
CCOc1ccc(CCNC(=O)C2CCN(c3ccc(N4CCOCC4)nn3)CC2)cc1OCC | 560 nM (active)
O=c1[nH]c(=O)n(Cc2ccco2)c2c1C(C(F)(F)F)(C(F)(F)F)N=C(c1ccco1)N2 | 18 nM (active)
O=C(O)CCCc1ccccc1 | inactive
CCOc1ccc(N=NS(=O)(=O)O)cc1 | inactive
CCOC(=O)C1=C(C)NC(C)=C(C(=O)OCC)C1c1ccccn1 | 330 nM (active)
COc1ccc(CN(C(=O)c2cccs2)c2nccs2)cc1OC | inactive
CCOc1ccc2nc(NC(=O)CSc3nc4c(c(=O)n(C)c(=O)n4C)n3CC)sc2c1 | inactive
COc1ccccc1CCn1c(=O)c(-c2cn(C)c3ccccc23)nc2cncnc21 | inactive
CCOC(=O)N1CCN(CC(=O)n2c(C)c(C)c3ccccc32)CC1 | inactive
C=CCNC(=O)CCCC(=O)NCC=C | inactive
CCOc1ccc(CNC(=O)C2CC(=O)N(C3CCCC3)C2)cc1OC (stereo not given) | inactive
Cc1cccn2c(=O)c3cc(C#N)c(=NC(=O)c4cccnc4)n(CC4CCCO4)c3nc12 (stereo not given) | 4000 nM (active)
Nc1ccc(SCCN2C(=O)c3ccccc3C2=O)cc1 | inactive
Cc1ccc2cc3cc(C(=O)N4CCCCCC4)oc3nc2c1 | 11 nM (active)
Cc1cccc(Cn2c(N3CCN(c4ccccc4)CC3)nc3c2c(=O)n(C)c(=O)n3C)c1 | inactive
CC(Oc1ccc(Cl)cc1)C(=O)Nc1ncccn1 (stereo not given) | inactive
CCOC(=O)CN(C(=O)CN1CCOCC1)c1ccc(Br)cc1 | inactive

Structure (SMILES) | max dye-equivalent concentration
COc1ccc(OC)c(-n2cc3c(=O)n(C)c(=O)n(C)c3c2)c1 | inactive
CCCN1CC=C2C(C#N)=C(N)C(C#N)(C#N)C(c3cc(OC)ccc3OC)C2C1 (stereo not given) | 110 nM (active)
CCN(CC)C(=O)CSc1nnc(-c2cccc(OC)c2)o1 | inactive
CCC(=O)NC(=Nc1nc2ccccc2s1)NC(=O)CC | 190 nM (active)
CCOC(=O)Nc1ccc2c(c1)N(C(=O)CN1CCN3CCCC3C1)c1ccccc1CC2 (stereo not given) | inactive
Cc1cc(C)n(C(=O)c2ccc(S(=O)(=O)N3CCCC3)cc2)n1 | inactive
CC1(CCC(=O)OC2CCCCC2)OCCO1 | inactive
COc1ccc2[nH]c(=O)c(CN(Cc3nnnn3CCc3ccccc3)CC3CCCO3)cc2c1 (stereo not given) | 300 nM (active)
COCCn1c(=O)c(CCc2ccccc2)nc2cnc(N3CCNCC3)nc21 | 60 nM (active)
CCNS(=O)(=O)c1ccc(NC(=O)Nc2cccc(OC)c2)cc1 | inactive
CCCCNC(=O)c1ccccc1NC(=O)c1ccccc1N(C)S(C)(=O)=O | inactive
CC1(C)CC(CCC(=O)Nc2ccccc2Cl)C(=O)O1 (stereo not given) | inactive
CC1(C)SC2c3ccccc3C(=O)N2[C@@H]1C(=O)NCc1ccco1 (stereo not given in full) | inactive
Cc1cc(=O)oc(C)c1C(=O)Nc1cnc2ccccc2c1 | 12 nM (active)
COc1ccc(Oc2ncc3nc(C)c(=O)n(-c4ccccc4)c3n2)cc1 | inactive
Cc1nc(-c2ccc(NC(=O)c3cccs3)cc2)cs1 | 280 nM (active)
COc1c(F)c(F)c(-c2csc(N)n2)c(F)c1F | 15 nM (active)
CN1CCc2[nH]nc(-c3n[nH]c4c3CN(C)CC4)c2C1 | inactive
COc1ccc(N2CCN(C(=O)CSc3ncnc4c3cnn4-c3ccc(OC)cc3)CC2)cc1 | inactive
CCOC(=O)N1CCN(Cc2oc(CO)cc(=O)c2O)CC1 | inactive
COC(=O)c1[nH]c2ccccc2c1NS(=O)(=O)c1ccc(OC)cc1OC | inactive
Cc1ccc(Cc2nc(-c3cccc(C)c3)no2)cc1 | inactive
Cn1c(SCC(=O)Nc2cccc(NC(=O)c3cccs3)c2)nnc1-c1ccncc1 | inactive
CSc1cccc(NC(=O)C2CCCN2S(=O)(=O)c2ccc3c(c2)CCC(=O)N3)c1 (stereo not given) | inactive
CN1CCN(c2nc3c(c(=O)[nH]c(=O)n3C)n2Cc2cccc3ccccc23)CC1 | inactive
C=CCNc1nnc(SCC(=O)N2CCCCC2)c2ccccc12 | 15 nM (active)
CC(C(=O)O)N1C(=O)c2cccc3cccc1c23 (stereo not given) | 14 nM (active)

Structure (SMILES) | max dye-equivalent concentration
CCCC[C@H]1C(=O)N(c2ccccc2)N(c2ccc(O)cc2)C1=O | inactive
CC(=O)N(Cc1cccs1)C1CCOC(C)(C)C1 (stereo not given) | inactive
CC1CCc2c(sc3c2C2=NS(=O)(=O)CCN2C=N3)C1 (stereo not given) | 29 nM (active)
CCCCSc1nnc(-c2ccc(NC(=O)CC)cc2)n1C | inactive
COc1ccc(S(=O)(=O)N2CCN(C(=O)c3cccs3)CC2)cc1OC | 3700 nM (active)
CCCCOc1ccc(Cl)cc1CSc1nncn1N | inactive
O=C(c1csnn1)N1CCC[C@@]2(CCN(c3cccc(-c4ccccc4)c3)C2)C1 | inactive
CN1CCC2(CC1)NC(=O)NC2=O | inactive
CCOC(=O)c1c(C)c(C(=O)NCCc2ccc(S(N)(=O)=O)cc2)c(C)n1CC | inactive
CCCC(=O)N(CCc1ccccc1)Cc1nc2ccccc2c(=O)[nH]1 | inactive
COc1ccc(-c2nc(SCC(=O)N3CCOCC3)n[nH]2)cc1 | inactive
CCOC(=O)c1[nH]c2ccccc2c1N=C(C)N(CC)CC | inactive
CCCCN(CCCC)C(=O)CCS(=O)(=O)c1ccc2c(c1)n(C)c(=O)c(=O)n2C | inactive
COc1ccc(CC(=O)Nc2c3c(nn2-c2cccc(Cl)c2)CS(=O)C3)cc1 (stereo not given) | inactive
COCCNC(=O)C(c1ccc(C)o1)N(Cc1ccccc1)C(=O)Cn1nnc2ccccc21 (stereo not given) | inactive
CCOC(=O)C1(Cc2ccc(O)cc2)NC(c2ccccc2F)C2C(=O)N(C)C(=O)C21 (stereo not given) | inactive
CCCCC[C@H](O)CCCC(=O)O | inactive
COc1ccc(COC(=O)c2n[nH]c3ccccc23)cc1F | inactive
CN(Cc1ccccc1)Cc1ccccc1F | inactive
O=C(c1ccncc1)N1CCC2(CCCN(C(c3ccccc3)c3ccccc3)C2)CC1 | inactive
O=C(Nc1c[nH]c(=O)[nH]c1=O)Oc1ccccc1 | inactive
Cc1cc2nc(-c3ccc(NC(=O)c4cccnc4)cc3)oc2cc1C | 90 nM (active)
COCC(=O)N1CCC2(CCCN(c3ccccc3)C2)CC1 | inactive
Cc1c(O)c(Br)c(C)c(O)c1Br (tested in a mixture with another compound) | inactive
